The list is not random: actives were taken first. Their share in the collection is about 2.2%.
ADAM17 inh – inhibitors of human ADAM17; P78536; actives 0.83% (n = 370,000); recombinant ADAM17, EDANS/DABCYL FRET peptide cleavage; inhibition, % at 6.95 µM;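 active = inhibition above the mean of compounds lying between control limits plus 3 SD, set per campaign, cut at about 8.5% in these data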;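 note: 0% = DMSO-only wells as the low control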
ADAM10 inh – inhibitors of human ADAM10. O14672. recombinant ADAM10, EDANS/DABCYL FRET peptide cleavage, 3 h. inhibition, % at 7 µM. actives 0.62% (n = 370,000). AID 720582;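 active = inhibition above a per-campaign cutoff equal to the mean of compounds falling between control-based bounds plus 3 SD, cut at about 20% in these data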;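 note: 0% = DMSO wells while the 100% control is not disclosed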
GC-A act – GC-A (human) enzyme activation; actives 0.14% (n = 370,000); activation, % at 10 µM; HEK293 GC-A cells, cGMP TR-FRET, EC30 ANP; 0% at EC30 ANP, 100% saturating ANP; P16066; in the data active = activation above about 40%
proKLK7 act – activators of human kallikrein-7 zymogen; purified proKLK7, EDANS-DABCYL substrate fluorescence; 100% is mature enzyme control, 0% vehicle; activation, % at 7 µM; actives 0.9% (n = 370,000); AID 652039;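 active = activation above the mean of all tested compounds plus 3 SD, computed per campaign excluding outliers beyond control limits, cut at about 13% in these data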
Target sequence (P49862 whole entry, looked up): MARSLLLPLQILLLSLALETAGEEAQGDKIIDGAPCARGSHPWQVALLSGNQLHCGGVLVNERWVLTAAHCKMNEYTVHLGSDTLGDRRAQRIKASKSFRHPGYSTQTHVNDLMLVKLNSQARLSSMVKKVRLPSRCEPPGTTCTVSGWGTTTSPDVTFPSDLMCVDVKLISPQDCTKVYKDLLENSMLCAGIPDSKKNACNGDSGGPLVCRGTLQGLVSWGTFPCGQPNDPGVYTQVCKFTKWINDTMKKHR
GC-B act – GC-B (human) receptor activation | AID 1920062 | activation, % at 10 µM | HEK293-GC-B cells, CNP EC30, cGMP TR-FRET; 0% at EC30 CNP, 100% saturating CNP | actives 0.11% (n = 370,000);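 active = activation at 10 µM reaching about 35% in either raw or pattern-adjusted values, limit read from the data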
ADAM10 confirm – human ADAM10 inhibition, confirmation | shares compounds with ADAM10 inh | ADAM10 QFRET peptide cleavage, EDANS fluorescence | inhibition, % at 6.95 µM | actives 1% (n = 2,100) | AID 743208;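 active = inhibition above about 20% chosen separately for each screening run, limit read from the data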;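 note: 0% = DMSO wells and 100% = marimastat wells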
ADAM17 ctr – inhibits human ADAM17 in ADAM10 exosite counter-screen; shares compounds with ADAM10 inh; ADAM17 QFRET peptide cleavage, EDANS fluorescence; inhibition, % at 6.95 µM; actives 0.5% (n = 2,100);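 active = mean triplicate inhibition above the solvent-only control wells' mean plus 3 SD, cut at about 12% in these data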;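 note: 0% = DMSO wells and 100% = marimastat wells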
Numbers without * were called inactive; / = not tested or not shown.

SMILES	ADAM17 inh	ADAM10 inh	GC-A act	proKLK7 act	GC-B act	ADAM10 confirm	ADAM17 ctr
O=C(c1ccc(C#Cc2ccccc2)o1)N1CCN(c2ccccn2)CC1	5.8	21.9*	3.3	-0.5	-0.5	3.6	1.3
CN(CCOC(=O)c1cc2ccccc2o1)C1CN(Cc2cn(Cc3ccc([N+](=O)[O-])cc3)nn2)S(=O)(=O)C1 (stereo not given)	-2.5	-1.1	0.3	0.7	-2.2	/	/
O=C(C1CCN(S(=O)(=O)c2cnc[nH]2)CC1)N1CCN(c2ccc([N+](=O)[O-])cc2)CC1	1.6	44.9*	4.2	-0.5	8.1	-0.7	-0.1
CCOC(=O)N1CCN(CCC(=O)Nc2ccc(OC)cc2)CC1	-0.8	71.4*	-0.6	-0.3	3.1	0.6	-0.2
CCC/C=N/Nc1nc2ccccc2s1	7.3	25.1*	0.1	-1.4	0.1	1.1	-0.6
O=C(CCC(=O)Nc1ccccc1Cl)NNC(=S)Nc1ccccc1C(F)(F)F	6.1	28.3*	-1.1	-0.1	-2.6	6.2	3.2
O=C(CN1C(=O)C2(OCCCO2)c2ccccc21)NCc1ccccc1Cl	-4.0	-10.4	0.4	0.0	0.3	/	/
CCNC(=S)Nc1scc(-c2ccccc2)c1C(=O)OCC	7.0	26.3*	2.4	-0.3	-1.7	1.6	0.8
C[C@H]1[C@@H](OC(=O)N2CCOCC2)CC[C@@]23CCCN2C(=O)CCC[C@@H]13	-0.9	3.3	2.1	/	0.5	/	/
C(=C\c1ccccc1)/C=N/Nc1nc2ccccc2s1	3.5	26.1*	-1.8	-1.3	-8.3	23.3*	8.4
COc1cccc(NC(=O)C2(C)CCN2C(=O)Cc2ccc(-c3ccccc3)cc2)c1 (stereo not given)	8.3	25.1*	5.0	-0.3	5.9	5.6	1.6
COc1ccc(OC)c(-c2nnc3n2N=C(c2ccc(OC)c(OC)c2)CS3)c1	3.5	7.9	8.3	-0.8	9.5	/	/
C[C@@H](c1ccccc1)N1C[C@@H](COCc2ccccc2)Oc2cc(N3CCC[C@H]3C(N)=O)ccc2S1(=O)=O	6.9	21.8*	-6.4	0.4	1.6	5.3	1.0
Cc1nn(CCCC(=O)Nc2cc(Oc3ccc(F)cc3)cc([N+](=O)[O-])c2)c(C)c1[N+](=O)[O-]	6.2	26.3*	-4.4	0.4	-1.7	5.3	1.9
CCNC(=O)c1cc2c(c(-c3cccc(-c4cccc(C(=O)N(C)C)c4)c3)n1)[C@H](CCO)N(S(=O)C(C)(C)C)C2 (stereo not given in full)	-2.2	-11.1	-1.2	0.1	1.5	/	/
[O-][n+]1ccccc1/C=C/c1ccccc1	-23.0	-78.9	3.8	0.5	3.3	/	/
Cc1cccn2c(=O)c(/C=C(\C#N)C(N)=O)c(N3CCN(c4ccccc4)CC3)nc12	-57.7	-134.4	-1.1	3.2	-1.5	/	/
CN(C(=O)c1cn(C)c2ccccc12)c1ccc(Oc2cccnc2)cc1	-3.6	-10.0	0.7	0.3	-2.8	/	/
Cc1nn(C)c(C(=O)N/N=C/c2cccc(Oc3ccccc3)c2)c1Br	0.7	23.8*	-3.0	0.3	4.5	2.6	1.0
CCN(CC)S(=O)(=O)c1ccc(NC(=O)c2cccs2)cc1	0.1	-1.4	-5.3	0.5	1.8	/	/
O=C1/C(=C/c2cccs2)N=C(c2cccs2)N1Nc1ccccc1	4.6	25.5*	10.4	-0.4	-0.6	8.4	2.1
CCOC(=O)c1c(C)[nH]c(C)c1S(=O)(=O)NCCN1CCN(c2cc(Cl)ccc2C)CC1	12.0*	24.2*	-10.7	0.4	-4.2	3.9	1.8
Cc1ccc(Sc2ncccc2[N+](=O)[O-])cc1	-0.4	-1.4	2.1	-1.1	3.8	/	/
O/N=C/c1cc(Cl)ccc1OCc1ccccc1Cl	5.0	23.1*	7.8	0.0	-4.5	8.9	2.4
O=C(N[C@@H]1CCC(=O)N(CC[C@H](Oc2ccccc2)c2ccccc2)CC1)OCc1ccccc1	3.1	20.2*	-1.3	0.4	-1.3	5.1	1.8
NNC(=O)c1cccc(COc2ccccc2Br)c1	4.5	24.0*	0.5	-0.1	-6.8	1.2	0.5
COC(=O)C[C@H]1CC[C@@H]2[C@H](COc3ccc(NC(=O)C(C)C)cc3C(=O)N2C)O1	-4.1	-7.1	3.9	0.3	3.7	/	/
